Records with an inconclusive call do not appear. Activity calls are given as the source filed them. Calls come from the whole dose curve; as a rule, active = well fitted cell-killing curve with a large enough effect in the repeat runs; inconclusive = weak or mixed curves, or effect the other way; inactive = no such curve, though single readings can be large or run the other way.
Experiment: qHTS assay to identify small molecule agonists of the farnesoid-X-receptor (FXR) signaling pathway - cell viability counter screen (AID 743218); note: nearly all actives have a fitted effect of over 45% in size
Conditions: FXR-bla HEK293T viability, CellTiter-Glo luminescence, 16 h; series mostly up to 62.6 µM; viability change, negative = cytotoxic: at the top concentration
Source text: U.S. Tox21 Program National Center for Advancing Translational Sciences [NCATS] NIH Chemical Genomics Center [NCGC] U.S. Environmental Protection Agency [EPA] National Institutes of Environmental Health Sciences [NIEHS] National Toxicology Program [NTP] U.S. Food and Drug Administration [FDA] Tox21 Assay Overview: The farnesoid-X-receptor (FXR), a nuclear hormone receptor, is highly expressed in liver, intestine, kidney and adrenal cortex. Natural ligands of FXR are the bile acids (Cholic acid, Chenodeoxy cholic acid etc). FXR is an important regulator of diverse metabolic pathways, including the bile acid homeostasis, lipid and glucose metabolisms. FXR regulates the expression of target genes by binding either as a monomer or as a heterodimer with the retinoid X receptor (RXR). Numerous studies have reported that FXR exerts protective function during cholestasis, diabetes, liver regeneration, and cancer. To identify compounds that activate FXR signaling, GeneBLAzer FXR-UAS-bla HEK 293T cell line (Invitrogen, Carlsbad, CA) containing a beta-lactamase reporter gene under the control of a UAS response element was used to screen the Tox21 10K compound library. The cytotoxicity of the Tox21 compound library against the FXR-bla cell line was tested in parallel by measuring the cell viability using CellTiter-Glo assay in the same wells.
Tox21 Assay Protocol Summary: FXR-bla cells were dispensed at 5000 cells/5uL/well in 1536-well black wall/clear bottom plates using a Multidrop Combi (Thermo Fisher Scientific, Waltham, MA) dispenser. After the assay plates were incubated at 37 C and 5% CO2 for 5 h, 23 nL of compounds dissolved in DMSO, positive controls or DMSO only was transferred to the assay plate by a Pintool station (Kalypsys, San Diego, CA). The assay plates were incubated at 37C for 16 h. After 1 uL of LiveBLAzerTM B/G FRET substrate was added using a Bioraptr Flying Reagent Dispenser (FRD) workstation (Beckman Coulter, Indianapolis, IN), the plates were incubated at room temperature for 2 h, and fluorescence intensity was measured by an Envision plate reader (PerkinElmer, Shelton, CT). For cell viability readout that measures cytotoxicity, 4uL/well of CellTiter-Glo reagent was added into the assay plates using a Bioraptr FRD. After 30 min incubation at room temperature, the luminescence intensity in the plates was measured using a ViewLux plate reader (PerkinElmer).
% is set by controls: 0 for no effect and ±100 for the full control effect.

Structure (SMILES) | viability change, negative = cytotoxic
O=C1c2ccccc2C(=O)C1c1ccccc1 | 12.6% (inactive)
C=C(C)C(=O)OCCNC(C)(C)C | 13.9% (inactive)
COc1cc2c(cc1OC)[C@@H]1CC(=O)[C@@H](CC(C)C)CN1CC2 | 1.92% (inactive)
O=C1c2ccccc2C(=O)N1CCl | -7.58% (inactive)
CC(=O)c1sc(C)nc1C | 6.16% (inactive)
O=C(Nc1ccc(Cl)c(Cl)c1)C1CC1 | 14.6% (inactive)
CC(CN)CC(C)(C)CCN (stereo not given) | 1.61% [at 81.1 µM] (inactive)
CC(C)(C)c1nnc(NS(=O)(=O)c2ccc(N)cc2)s1 | 1.08% (inactive)
c1ccc2c(c1)ccc1c3ccccc3ccc21 | -0.563% (inactive)
CC(C)(C)OC(=O)c1ccc(O)cc1 | 6.88% (inactive)
Cc1cccc(C)c1OCC(C)N (stereo not given) | -25.7% (inactive)
O=C(OCC(O)CO)c1ccccc1Nc1ccnc2c(C(F)(F)F)cccc12 (stereo not given) | 14.1% (inactive)
COc1cc(NS(=O)(=O)c2ccc(N)cc2)nc(OC)n1 | 2.2% (inactive)
CCOCCOCCOCC | 17.6% (inactive)
CC(=O)Nc1ccc(S(=O)(=O)Cl)cc1 | 4.87% (inactive)
CC/C=C\CC1=C(C)CCC1=O | 14% (inactive)
Cc1nc2n(c(=O)c1CCN1CCC(c3noc4cc(F)ccc34)CC1)CCC[C@H]2O | -5.47% [at 29.1 µM] (inactive)
CCCCCCCC/C=C\CCCCCCCC(=O)OCCCC | -2.81% [at 29.1 µM] (inactive)
OC[C@H](Cc1cccc(O)c1)[C@H](CO)Cc1cccc(O)c1 | 15.3% [at 81.1 µM] (inactive)
C[C@H](CCC(=O)O)[C@H]1CC[C@H]2[C@@H]3C(=O)C[C@@H]4CC(=O)CC[C@]4(C)[C@H]3CC(=O)[C@]12C | 45.8% (inactive)

Structure (SMILES) | viability change, negative = cytotoxic
Nc1nnc(-c2cccc(Cl)c2Cl)c(N)n1 | 1.43% (inactive)
CC(=O)Nc1cccc(C)c1 | -0.147% [at 81.1 µM] (inactive)
COc1ccc2c(c1)C(=O)N(CCc1ccc(S(=O)(=O)NC(=O)NC3CCCCC3)cc1)C(=O)C2(C)C | 20.1% (inactive)
CC(C)(C)c1n[nH]c(=S)n(N)c1=O | 14.9% (inactive)
CCC(C)NC(N)=O (stereo not given) | 4.47% (inactive)
Cc1ccc(C=O)cc1C | -3.49% (inactive)
O=C(OCC1(COC(=O)c2cccnc2)CCCC(COC(=O)c2cccnc2)(COC(=O)c2cccnc2)C1O)c1cccnc1 | 8.71% (inactive)
O=C(O)c1cc(Br)c(O)c(Br)c1 | -27% (inactive)
CC(C)OC(=O)CCCCC(=O)OC(C)C | 14.9% (inactive)
CCc1ccc(C=O)cc1 | 0.779% (inactive)
O=Cc1ccc(Cl)c(Cl)c1 | -4.33% [at 81.1 µM] (inactive)
O=S(=O)(O)c1cc(O)c2ccc(Nc3ccccc3)cc2c1 | 7.22% (inactive)
O=C1CC(c2ccc(Cl)cc2)CC(=O)N1 | 0.419% (inactive)
O=S(=O)(O)c1ccc2cc(O)c(S(=O)(=O)O)cc2c1 | -7.38% (inactive)
CC(C)NCC(O)COc1cccc2[nH]ccc12 (stereo not given) | 2.15% (inactive)
O=C(/N=N/C(=O)OCc1ccccc1)OCc1ccccc1 | 10.6% (inactive)
C=C1CC/C=C(\C)CC[C@@H]2[C@@H]1CC2(C)C | 3.53% (inactive)
COc1ccc2nc(SCc3ncc(C)c(OC)c3C)[nH]c2c1 | 10% (inactive)
Cc1cc2cc3c(C)cc(=O)oc3c(C)c2o1 | 2.31% (inactive)
O=C1O[C@@H]2[C@@H](O)[C@H](O)O[C@@H]2[C@H]1O | -1.44% (inactive)

— PubChem BioAssay (Tox21)
